# Data: PubChem BioAssay AID504466 (National Center for Advancing Translational Sciences (NCATS), 2011)
# The campaign covered roughly 330,000 compounds. About 4,200 (1.3%) were called active. Where a call stands in place of a potency, no number is given. Not shown: some 6% with an inconclusive outcome. For the sample, actives were picked, then their nearest neighbours and some compounds at random. Unmarked numbers belong to inactive results. Calls follow the shape of the dose curve; as a rule, active = well fitted activation curve with a large enough effect; inconclusive = small, poorly fitted or top-dose-only effect; inactive = no such curve, though single readings can be large or run the other way.
# Assay: qHTS screen for small molecules that induce genotoxicity in human embryonic kidney (HEK293T) cells expressing luciferase-tagged ELG1; also: nearly all actives have a fitted effect of over 60% in size
# Conditions: HEK293T ELG1-luciferase reporter, luminescence, 16 h; series mostly up to 46 µM
# Summary of the method: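 DMSO vehicle served as control against compound-treated ELG1-luciferase HEK293T cells; exposure lasted 16 hr at 37 °C and 5% CO2, followed by ONE-Glo luminescence detection after 30 min.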
# Potency is read from the fitted curve at half-maximal effect.
Compound,Potency,"activity change, positive = activation"
CCCCNC(=O)C(C)N(CCN(C)C)C(=O)CCCCCN1C(=O)NC(c2ccc(Cl)cc2)C(C(=O)OCc2ccccc2)=C1C (stereo unspecified),inactive,–
COc1cc(C2CC(=O)Oc3cc(OC)c(OC)c(OC)c32)cc(OC)c1OC (stereo unspecified),inactive,–
C=C(C)CSc1nnc(-c2ccc(C)cc2)n1N,10 µM (active),–
COC(=O)CSc1nc(C)c2ccc(OC)cc2n1,inactive,–
CCC(C)N(C)C1CCN(C(=S)Nc2ccc(OC)cc2)CC1 (stereo unspecified),inactive,–
Clc1ccc2nc(CSc3ccccc3)cn2c1,0.82 µM (active),–
NC(=O)COC(=O)/C=C/c1ccc2ccccc2n1,inactive,–
N#Cc1ccc(C2N=C(c3ccccc3)NO2)cc1 (stereo unspecified),5.17 µM (active),–
CC1CN/C(=C\C(=O)c2ccc(Br)cc2)C(=O)N1 (stereo unspecified),1.3 µM (active),–
COc1ccc(C)cc1NC(=O)CSc1cccc[n+]1[O-],inactive,–
Cc1ccccc1N1CCN(CCCOc2ccc3c(C)cc(=O)oc3c2)CC1,inactive,–
O=C(Nc1cccc(S(=O)(=O)N2CCOCC2)c1)C12CC3CC(CC(C3)C1)C2,inactive,–
N=c1oc2ccccc2cc1C(=O)NCc1ccccc1,inactive,–
COc1ccccc1N1CCN(C(=O)CSc2ncnc3c2cnn3-c2ccc(C)c(C)c2)CC1,inactive,–
COc1ccc2nc3n(c(=O)c2c1)-c1cc(C)ccc1C(=O)NC3Cc1ccc(O)cc1 (stereo unspecified),inactive,–
O=C(Nn1cnc2ccccc2c1=O)c1ccccc1,inactive,–
O=C(NCCc1ccco1)c1ccc(OCc2cn3ccccc3n2)cc1,inactive,–
COc1cccc(C(=O)Nc2nc3ccc(S(C)(=O)=O)cc3s2)c1,inactive,–
CC(Oc1ccc2c(-c3ccccc3)cc(=O)oc2c1)C(=O)NC(Cc1c[nH]c2ccccc12)C(=O)O (stereo unspecified),inactive,–
Cc1ccc(C(=O)NNC(=O)CSc2nnc3ccccn23)cc1,inactive,–
COC(=O)[C@]1(Cc2ccccc2)N[C@H](CN(C)S(=O)(=O)c2ccc(F)cc2)[C@@H]2C(=O)N(Cc3ccccc3)C(=O)[C@@H]21,inactive,–
COc1ccc(C(=O)Nc2ccccc2C(=O)N/N=C/c2ccc(O)c(OC)c2)cc1,inactive,–
C=CC[C@@H](CC(=O)NCCO)C(=O)N[C@H](C)COC(=O)[C@@H](CC=C)CC(=O)OC(C)(C)C,inactive,–
CC[C@]12c3[nH]c4cc(CCC(=O)N(C)C)ccc4c3CCN1C(=O)[C@@H](CC(=O)NCCCN(C)C)C[C@@H]2C(=O)N1CCN(C(=O)c2ccco2)CC1,inactive,–
O=C(Nc1cccc(S(=O)(=O)Nc2ccc(Cl)cc2)c1)c1ccc2c(c1)OCCO2,inactive,–
CN(C)C(=O)CCc1ccc2c3c([nH]c2c1)[C@]1(C)[C@@H](C(=O)N2CCOCC2)C[C@H](CC(=O)NCCc2ccccn2)C(=O)N1CC3,inactive,–

Compound,Potency,"activity change, positive = activation"
CC(C)n1cnc2c(NCc3ccccc3)cc(OCC3CCN(C)CC3)cc21,inactive,–
Cc1ccc(C(=O)Nc2ccc(NC(=O)c3cccs3)cc2)c(C)c1,inactive,–
C[C@H](CO)N1C[C@H](C)[C@@H](CN(C)S(=O)(=O)c2ccc(F)cc2)Oc2c(NC(=O)Nc3ccccc3)cccc2C1=O,inactive,–
CCCc1cc(=O)oc2c(C)c(OCC(=O)NCc3ccccn3)ccc12,–,0.193% [at 9.26 µM]
O=C(/C=C/NCc1ccc(F)cc1)c1ccccc1,inactive,–
Cc1ccsc1C(=O)OCC(=O)NCCc1ccccc1,inactive,–
Cc1ccc(S(=O)(=O)N2[C@@H](c3ccc(Br)cc3)C(C(=O)O)=C[C@H]2CC2CCCC2)cc1,inactive,–
CC(C)(C)OC(=O)CNC(=O)c1[nH]cnc1C(=O)N[C@@H](CCCCN)C(=O)OC(C)(C)C,inactive,–
O=C(Nc1cccc([N+](=O)[O-])c1)c1ccc2c(c1)OCO2,inactive,–
CN1C(=O)[C@H]2[C@@H](/C=C/c3ccccc3)N3C(=O)CN(Cc4ccc(-c5ccccc5)cc4)C(=O)[C@@]3(C)[C@H]2C1=O,inactive,–
O=C(Nc1ccccc1)Nc1ccc(C(F)(F)F)cn1,inactive,–
COc1cccc(-c2ccc3c(c2)S(=O)(=O)c2cccc(C(=O)O)c2C3=O)c1OC,inactive,–
COc1ccc2c(c1OC)C(=O)c1ccccc1C2=O,5.17 µM (active),–
COC(=O)c1ccc(CSc2nc3cc(Cl)ccc3o2)cc1,inactive,–
COc1ccc(/C=N/Nc2nc3ccccc3o2)cc1OC,2.59 µM (active),–
Cc1occc1C(=O)Nc1cccc(S(=O)(=O)N2CCOCC2)c1,inactive,–
O=C(COC(=O)c1ccc(F)cc1)Nc1ccc2c(c1)OCO2,inactive,–
Cc1ccc2nc(N3CCN(C(=O)c4ccco4)CC3)sc2c1,inactive,–
CCOC(=O)C1=C(C)N(C[C@@H]2CC[C@@H](Cc3ccc(-c4ccccc4)cc3)O2)C(=O)NC1c1ccc([N+](=O)[O-])cc1 (stereo partly specified),inactive,–
O=C(N=C1SC2CS(=O)(=O)CC2N1c1ccccc1)c1ccccc1 (stereo unspecified),inactive,–
COC(=O)CCNc1ccc2c(c1)OCCO2,9.2 µM (active),–
CS(=O)(=O)c1ccc2nc(NC(=O)c3ccc(Cl)nc3)sc2c1,inactive,–
O=C(Nc1ccon1)c1sc2ccccc2c1Cl,13 µM (active),–
C[C@@H](CN1CCC[C@H]1CN1C(N)=NC[C@@H]1Cc1ccccc1)N1C[C@@H](Cc2ccccc2)N(CCCC2CCCC2)C1=N,inactive,–
Cc1cc(NC(=O)c2ccco2)c(=O)n(Cc2c(F)cccc2Cl)c1,inactive,–
O=C(COC(=O)c1cccc(Br)c1)Nc1cccc2c1C(=O)c1ccccc1C2=O,13 µM (active),–

Compound,Potency,"activity change, positive = activation"
Cc1noc(C)c1NC(=O)Nc1cccc2c1O[C@H](CN(C)C(=O)Nc1ccccc1)[C@@H](C)CN([C@H](C)CO)C2=O,inactive,–
Cc1ccc2[nH]c(=O)c(COC(=O)c3ccccn3)cc2c1,inactive,–
CCOc1cccc(C(=O)Nc2nnc(-c3cccs3)s2)c1,1.16 µM (active),–
Cc1ccccc1CC1(CO)CCCN(C(=O)c2cc(-c3ccccc3)no2)C1 (stereo unspecified),inactive,–
Cc1cccc(Nc2nc(-c3ccccc3)cs2)n1,2.91 µM (active),–
O=C(COC(=O)c1cccc(Cl)c1)NC(=O)NCc1ccccc1,inactive,–
Cc1ccc2nc(NC3=NCN(CCc4ccccc4)CN3)nc(C)c2c1,inactive,–
COC(=O)[C@]1(CC(C)C)N[C@H](c2ccc(SC3CCCCC3)cc2)[C@@H]2C(=O)N(C)C(=O)[C@@H]21,inactive,–
COC(=O)C1CCN(C(=O)COC(=O)c2cc(S(=O)(=O)N3CCOCC3)ccc2C)CC1,inactive,–
C[C@@H]1CN([C@@H](C)CO)C(=O)c2cc(NC(=O)C3CC3)ccc2O[C@H]1CN(C)C,inactive,–
O=C(CNC(=O)c1ccc2ccccc2c1)Nc1ncccc1O,inactive,–
O=C(CSc1nnc(-c2ccncc2)o1)Nc1cccc(Cl)c1,inactive,–
Cc1ccc(NS(=O)(=O)c2ccc(C(C)C)cc2)cc1S(=O)(=O)N1CCOCC1,inactive,–
Cc1ccc(NC(=O)CN(C)C(=O)c2ccc(Cl)c(S(=O)(=O)NCc3ccco3)c2)cc1,inactive,–
CC(OC(=O)c1ccc([N+](=O)[O-])cc1)C(=O)NCC1CCCCC1 (stereo unspecified),inactive,–
CCN1C(=O)c2cccc3c(S(=O)(=O)Nc4ccccc4O)ccc1c23,23.1 µM (active),–
COc1ccccc1CSc1nc2ccccc2[nH]1,23.1 µM (active),–
O=C(NCc1ccco1)c1sc2cccc(F)c2c1Cl,18.4 µM (active),–
COc1ccc(OCC(=O)NNC(=O)C2CCC2)cc1,inactive,–
Cc1cc(NC(=O)COC(=O)/C=C/c2ccc(C)o2)no1,inactive,–
CCOc1ncccc1C(=O)Nc1ccc2c(c1)OCCO2,inactive,–
COc1ccc(C)cc1Nc1nc(C)nc2c1oc1ccccc12,inactive,–
COc1ccc2nc(SCc3ccccc3)nc(C)c2c1,3.66 µM (active),–
O=c1c2c(nc3n1CCCCC3)sc1c(O)cccc12,2.06 µM (active),–
COc1ccc(S(=O)(=O)N2CCOCC2)cc1NC(=O)CSc1nnc(NC2CC2)s1,inactive,–
Cc1cccc(C)c1OC(=O)CSc1nnc(-c2ccccc2)o1,inactive,–

Compound,Potency,"activity change, positive = activation"
COC(=O)CSc1nnc(-c2cccnc2)o1,inactive,–
COc1ccc2nc(NC(=O)[C@@H]3CCCN3C(=O)c3cccs3)sc2c1,inactive,–
COc1ccc(COC(=O)c2n[nH]c3ccccc23)cc1F,14.6 µM (active),–
C=CCNC(=O)c1csc(-c2ccccc2)n1,inactive,–
O=C(COC(=O)COc1ccccc1F)Nc1cccc(S(=O)(=O)N2CCCCC2)c1,inactive,–
O=C(CSc1ccc(-c2ccc(-n3cccn3)cc2)nn1)Nc1ccc([N+](=O)[O-])cc1,18.3 µM (active),–
Cn1ccnc1SCC(=O)Nc1ccc2c(c1)OCCO2,9.2 µM (active),–
COc1ccccc1N=Cc1c(O)c2ccccc2oc1=O,inactive,–
CNC(=O)c1ccc2nc(NC(C)=O)sc2c1,18.4 µM (active),–
Cc1ccccc1C(=O)Nc1ccccc1Sc1ccccc1,inactive,–
CN=C(Nc1cccc(S(=O)(=O)N2CCOCC2)c1)c1ccccc1,inactive,–
COc1ccc(-n2nnnc2CNC(=O)c2ccc3ccccc3c2)cc1,inactive,–
Cc1ccc(NC(=O)Cn2cnc3c(OCc4ccccc4)ncnc32)cc1C,inactive,–
COc1ccccc1-c1sc2ccccc2c1C#CC1(O)CCCCC1,inactive,–
Cc1ccc(S(=O)(=O)N2CCN(C(=O)CN3C(=O)NC(C)(c4ccc(Cl)cc4)C3=O)CC2)c(C)c1 (stereo unspecified),inactive,–
Cc1cccc2c1N(CCOc1ccccc1)C(=O)C2=O,inactive,–
CC(C)N(C(=O)[C@H]1C[C@H](CC(=O)NC(C)(C)C)C(=O)N2CCc3c([nH]c4ccc(Cl)cc34)[C@]12C)C(C)C,inactive,–
O=C(Nc1ccc(NC(=O)c2cccs2)cc1)c1ccc2ccccc2c1,inactive,–
Cc1ccc(NC(=O)COC(=O)C2CC2)cc1S(=O)(=O)N1CCOCC1,inactive,–
CCN(CC)c1ccc(/C=N/NC(=O)CNC(=O)c2cccnc2)cc1,inactive,–
Cc1cccc(C)c1-n1c(C)cc(/C=C2\C(=O)NN(c3ccccc3)C2=O)c1C,inactive,–
C[C@H]1COC(=O)[C@H](CC(=O)OC(C)(C)C)C/C=C\C[C@@H](CC(=O)N[C@H](CO)Cc2ccccc2)C(=O)N1,inactive,–
Cc1ccc(-c2nc(-c3ccncc3)no2)c(C)c1,20.6 µM (active),–
